± gives the standard deviation.

The experiment has as its system OVCAR-3-derived ovarian cancer stem-like cells (spheroids). Briefly: cell growth relative to untreated control; higher = more growth (less inhibition). To be noted: 2.29 µM; 96 h. Put shortly:
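After trypsin dissociation, OVCAR-3 spheroid-derived stem-like cells were placed in ultra-low attachment 96-well plates at 50,000 cells/mL in stem cell medium and preincubated for 24 h. Treatment at 2.29 uM followed for 96 h at 37°C, 5% CO2, with 4 replicate wells per compound. A 4 h TOX8 resazurin fluorescence read (ex 560/em 590 nm) gave viability, from which percent growth relative to untreated wells was derived after blank subtraction and Grubbs outlier removal.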
As for `O=c1oc2cc(O)ccc2c2oc3cc(O)ccc3c12`, the cell growth was found to be 124 ± 31%.
Regarding `COc1ccc(O)cc1`, the cell growth was 62.6 ± 18%.
In turn, `CC1(C)N=C(N)N=C(N)N1c1ccc(OCCCOc2ccccc2)c(Cl)c1` returned a cell growth of 43.6 ± 13%.
As for `Cc1c(C(=O)C/C(=N/NC(=O)CC#N)C(N)=O)[n+](=O)c2ccccc2n1[O-]`, the figure is 51.9 ± 10%.
Compound `Cc1ccccc1NC(=O)/C=N/O` gave a cell growth of 81 ± 7.2%.
In the case of `Nc1nc(N)c(N=Nc2ccccc2)c(=O)[nH]1`, the cell growth was found to be 84.4 ± 21%.
As to `COC(=O)c1c[nH]c2c1-c1cc(C(=O)OCc3ccccc3)n(S(=O)(=O)c3ccc(C)cc3)c1C(=O)C2=O`, the cell growth was 20.9 ± 3.5%.
Compound `Cc1cc2c(cc1C)[n+](=O)c(C(=O)/C=C/c1ccccc1[N+](=O)[O-])c(C)n2[O-]` gave a cell growth of 123 ± 66%.
As for `COCCOC1=C(Cl)C(=O)c2c(O)ccc(O)c2C1=O`, the figure is 114 ± 18%; as for `Cc1ccccc1NC(=O)C(=O)C(C#N)c1ccccc1C` (stereo not given), 7.3 ± 3.2%.
In turn, `CN(N=O)C(=O)N[C@@H]1[C@@H](O)[C@H](O)[C@@H](CO)O[C@@H]1O` gave a cell growth of 104 ± 29%.
Then `COc1cc(C(C)c2cc3c(cc2OCCO)OCO3)cc(OC)c1OC` (stereo not given), with 24.7 ± 6.7%; and `O=C(CC(=O)C(F)(F)F)c1csc2ccccc12`, with 93.5 ± 13%; and `O=C1C(Cl)=C(N2CCN(C3=C(Cl)C(=O)c4ccccc4C3=O)CC2)C(=O)c2ccccc21`, with 52.1 ± 17%.
As for `CC1(O)C=CC(=O)C=C1`, the figure is 116 ± 12%.
`O=c1[nH]c(=O)n(C2OC(CO)C(O)C2O)cc1F` (stereo not given) came in with a cell growth of 19.2 ± 4.6%.
Compound `O=C1C(C(O)(C(F)(F)F)C(F)(F)F)CCC1C(O)(C(F)(F)F)C(F)(F)F` (stereo not given) registered a cell growth of 104 ± 18%.
Then `CCN(CC)CCNc1ccc(CO)c2sc3ccccc3c(=O)c12`, with 99 ± 39%; and `CC(C)(C)N(Cc1ccc2c(c1)OCO2)C(=O)/C=C\[S+]([O-])c1ccccc1` (stereo not given), with 41.6 ± 10%.
Then `O=C1NC(=O)[C@H]2[C@H]3C=C[C@@H]([C@@H]12)[C@@H]1[C@H]2C(=O)NC(=O)[C@H]2[C@H]31`, with 121 ± 29%.
The compound `CC(C)C1=C(O)C2=C(C(=O)C1=O)C1(C)CCCC(C)(C)C1CC2O` (stereo not given) showed a cell growth of 134 ± 36%.
With `CN(C)/N=N/c1nc[nH]c1C(N)=O`, the cell growth came to 164 ± 14%.
`Cc1ccc(NC(=O)/C=C/c2ccccc2)c(C)c1`: the cell growth worked out at 77.2 ± 16%.
On to `Cc1c2cnccc2c(C)c2c1c1ccccc1n2CCOC(=O)c1ccccc1`, for which the cell growth came to 127 ± 35%.
The compound `COc1cc(C(O)CCBr)c(OC)cc1C` (stereo not given) gave a cell growth of 86.9 ± 26%.
Compound `O=S1(=O)OCCOS(=O)(=O)C1Cc1ccccc1` displayed a cell growth of 93.4 ± 15%.
With `Cc1ccccc1OCC(COC(=O)Nc1ccccc1)OC(=O)Nc1ccccc1` (stereo not given), the cell growth stood at 111 ± 16%.
In turn, `C[C@]12CC[C@@H]3c4ccccc4CC[C@H]3[C@@H]1CC[C@@H]2O` showed a cell growth of 229 ± 23%.
In turn, `O=C1C(Br)=C(Br)C(=O)c2ccccc21` displayed a cell growth of 3.3 ± 4%.
Then `OCCNCCN1CCN(CCCN2c3ccccc3Sc3ccc(C(F)(F)F)cc32)CC1`, with 126 ± 42%; and `CN(C)c1nc(=NCc2ccco2)ss1`, with 93.7 ± 7%; and `O=C(CC(=O)c1ccccc1)CC(O)(c1ccccc1)c1ccccc1`, with 124 ± 18%.
Consider `O=[N+]([O-])c1ccccc1S(=O)(=O)c1ccccc1[N+](=O)[O-]`, for which the cell growth was 77.1 ± 18%.
As for `CC(C)=CCC1=C(O)c2ccccc2C(=O)C1=O`, the cell growth amounted to 109 ± 28%.
Take `Cc1c(N=Cc2ccc(N(CCC#N)CCC#N)cc2)c(=O)n(-c2ccccc2)n1C`: the cell growth is 133 ± 36%.
Take `O=C(CCCN1CCC(C(O)c2ccc(F)cc2)CC1)c1ccc(F)cc1` (stereo not given): the cell growth turned out to be 99.7 ± 22%.
Regarding `CCN(CC)CCCC(C)NC(=O)c1ccc2c(c1)C(=O)c1ccccc1C2=O` (stereo not given), the cell growth is 35.6 ± 15%.
On to `COC(=O)/C(=N\NC(=O)c1ccccc1O)C(C#N)c1ccccc1` (stereo not given), for which the cell growth amounted to 99.9 ± 33%.
As for `O=C1C2=Nc3ccccc3C(O)N2c2ccccc21` (stereo not given), the figure is 91 ± 12%.
Regarding `CCCC[S+]([O-])CC(CO)NC(=O)/C=C\c1c(C)[nH]c(=O)[nH]c1=O` (stereo not given), the cell growth was determined as 105 ± 28%.

(Values after the supplement of paper PMC3484114.)
